# Key:
# Assay in all cases: SPOT peptide array binding signal intensity (averaged, normalized) (arbitrary units (background-subtracted, floor 0; scale differs between SH3 domains)); higher = stronger binding of the SH3 domain to the peptide
# [1] = biological target: AgAbp1
# How it was run: (§1)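 Binding signal refers to normalized, background-subtracted spot intensity averaged over replicates, expressed in arbitrary units that differ between domains. GST-fused SH3 domains from four yeast species were incubated at 10 μg/ml overnight at 4°C on cellulose membranes of synthetic 15-mer peptides with cysteines replaced by serines. Bound protein was detected with anti-GST antibody, an HRP anti-mouse secondary and luminol, and quantified with Genespotter.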
# [2] = biological target: AgBbc1
# How it was run: as §1
# [3] = biological target: AgBem1-D1
# How it was run: as §1
# [4] = biological target: AgBzz1-D1
# How it was run: as §1
# [5] = biological target: AgBzz1-D2
# How it was run: as §1
# [6] = biological target: AgCyk3
# How it was run: as §1
# [7] = biological target: AgFus1
# How it was run: as §1
# [8] = biological target: AgHof1
# How it was run: as §1
# [9] = biological target: AgHse1
# How it was run: as §1
# [10] = biological target: AgLsb1
# How it was run: as §1
# [11] = biological target: AgLsb4
# How it was run: as §1
# [12] = biological target: AgMyo5
# How it was run: as §1
# [13] = biological target: AgNbp2
# How it was run: as §1
# [14] = biological target: AgRvs167
# How it was run: as §1
# [15] = biological target: AgSho1
# How it was run: as §1
# [16] = biological target: AgSla1-D1-D2
# How it was run: as §1
# [17] = biological target: AgSla1-D3
# How it was run: as §1
# [18] = biological target: CaAbp1-D1
# How it was run: as §1
# [19] = biological target: CaAbp1-D2
# How it was run: as §1
# [20] = biological target: CaBbc1
# How it was run: as §1
# [21] = biological target: CaBem1-D1
# How it was run: as §1
# [22] = biological target: CaBzz1-D1
# How it was run: as §1
# [23] = biological target: CaBzz1-D2
# How it was run: as §1
# [24] = biological target: CaCyk3
# How it was run: as §1
# [25] = biological target: CaFus1
# How it was run: as §1
# [26] = biological target: CaHof1
# How it was run: as §1
# [27] = biological target: CaHse1
# How it was run: as §1
# [28] = biological target: CaLsb1
# How it was run: as §1
# [29] = biological target: CaLsb4
# How it was run: as §1
# [30] = biological target: CaMyo5
# How it was run: as §1
# [31] = biological target: CaNbp2
# How it was run: as §1
# [32] = biological target: CaRvs167
# How it was run: as §1
# [33] = biological target: CaRvs167-3
# How it was run: as §1
# [34] = biological target: CaSho1
# How it was run: as §1
# [35] = biological target: CaSla1-D1-D2
# How it was run: as §1
# [36] = biological target: CaSla1-D3
# How it was run: as §1
# [37] = biological target: ScAbp1
# How it was run: as §1
binder,measurement,setting,value
VYTRTAFQIPGDDKI,SPOT peptide array binding signal intensity,[1],≤ 0
same,SPOT peptide array binding signal intensity,[2],≤ 0
same,SPOT peptide array binding signal intensity,[3],≤ 0
same,SPOT peptide array binding signal intensity,[4],29
same,SPOT peptide array binding signal intensity,[5],20
same,SPOT peptide array binding signal intensity,[6],0.5
same,SPOT peptide array binding signal intensity,[7],≤ 0
same,SPOT peptide array binding signal intensity,[8],10
same,SPOT peptide array binding signal intensity,[9],≤ 0
same,SPOT peptide array binding signal intensity,[10],474
same,SPOT peptide array binding signal intensity,[11],≤ 0
same,SPOT peptide array binding signal intensity,[12],≤ 0
same,SPOT peptide array binding signal intensity,[13],≤ 0
same,SPOT peptide array binding signal intensity,[14],0.333
same,SPOT peptide array binding signal intensity,[15],≤ 0
same,SPOT peptide array binding signal intensity,[16],≤ 0
same,SPOT peptide array binding signal intensity,[17],≤ 0
same,SPOT peptide array binding signal intensity,[18],≤ 0
same,SPOT peptide array binding signal intensity,[19],≤ 0
same,SPOT peptide array binding signal intensity,[20],3
same,SPOT peptide array binding signal intensity,[21],≤ 0
same,SPOT peptide array binding signal intensity,[22],83.5
same,SPOT peptide array binding signal intensity,[23],26
same,SPOT peptide array binding signal intensity,[24],≤ 0
same,SPOT peptide array binding signal intensity,[25],≤ 0
same,SPOT peptide array binding signal intensity,[26],≤ 0
same,SPOT peptide array binding signal intensity,[27],≤ 0
same,SPOT peptide array binding signal intensity,[28],184
same,SPOT peptide array binding signal intensity,[29],≤ 0
same,SPOT peptide array binding signal intensity,[30],≤ 0
same,SPOT peptide array binding signal intensity,[31],≤ 0
same,SPOT peptide array binding signal intensity,[32],0.833
same,SPOT peptide array binding signal intensity,[33],3.25
same,SPOT peptide array binding signal intensity,[34],≤ 0
same,SPOT peptide array binding signal intensity,[35],≤ 0
same,SPOT peptide array binding signal intensity,[36],0.5
same,SPOT peptide array binding signal intensity,[37],≤ 0

# — the supplement of paper PMC4466140
